Consider 14 compounds from PubChem BioAssay (NCI).

Compounds without any hit were thinned out: in the full panel of roughly 83,000, 20% have a hit.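 The test compound was applied at a single concentration to cells in 96-well plates for 48 hours, and percent growth was recorded.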 Unmarked numbers belong to inactive results. Calls of active or inactive are those of the source. How the source made its calls: active means growth percent below 10; inactive means the rest.

Test systems include SR leukemia; RPMI-8226 leukemia; OVCAR-8 ovarian; OVCAR-5 ovarian; OVCAR-4 ovarian; SK-OV-3 ovarian; IGROV1 ovarian; OVCAR-3 ovarian; HS 578T breast; NCI/ADR-RES ovarian.
What all share (experiment): NCI-60 one-dose screen, 48 h (100 = growth as untreated, 0 = no growth, -100 = all killed)
Common to all, as to conditions: 10 µM unless noted

Consider `N=C(N)c1ccc(-c2ccc(-c3ccc(F)cc3)o2)o1`, for which the growth was -8.15% (active) with SR leukemia; -2.26% (active) in the test on RPMI-8226 leukemia; 5% (active) with OVCAR-8 ovarian; 58.4% with OVCAR-5 ovarian; 62% in the test with OVCAR-4 ovarian; 28.1% in the test with SK-OV-3 ovarian. Further, the growth with IGROV1 ovarian is 44.9%; in the test on OVCAR-3 ovarian, 7.31% (active); with HS 578T breast, 30.5%; with NCI/ADR-RES ovarian it was 22.6%.
Take `Cc1ccc(Sc2oc(-c3ccc(C)cc3)nc2[P+](c2ccccc2)(c2ccccc2)c2ccccc2)cc1`: the growth in the test with SR leukemia was -18.8% (active); in the test with RPMI-8226 leukemia, -37.6% (active); in the test on OVCAR-8 ovarian, 5.45% (active); with OVCAR-5 ovarian, 7.79% (active); in the test on OVCAR-4 ovarian, -3.08% (active); in the test on SK-OV-3 ovarian, -3.38% (active). The growth was -74.4% (active) in the test on IGROV1 ovarian, -3.45% (active) in the test with OVCAR-3 ovarian, -8.27% (active) with HS 578T breast and 1.73% (active) with NCI/ADR-RES ovarian.
For `CCO/C=N/C1=C(C#N)C(c2ccc(OC)cc2)c2sc3c(F)cccc3c2O1` (stereo not given), the growth in the test on SR leukemia was 25.5%; with RPMI-8226 leukemia, 7.6% (active); with OVCAR-8 ovarian, 36.5%; with OVCAR-5 ovarian it was 63.8%; in the test with OVCAR-4 ovarian, 64.8%; in the test with SK-OV-3 ovarian, 49.6%. Also, the growth in the test on IGROV1 ovarian was 44.4%; in the test on OVCAR-3 ovarian, 8.12% (active); with HS 578T breast, 4.04% (active); in the test on NCI/ADR-RES ovarian, 16.9%.
On to `CN(C)Cc1ccc(NC(=O)c2cncc(C#Cc3cnc(N)c4ncccc34)c2)cc1F`, for which the growth is 2.94% (active) in the test with SR leukemia; 35.6% in the test on RPMI-8226 leukemia; -18% (active) with OVCAR-8 ovarian; 123% with OVCAR-5 ovarian; -71.3% (active) in the test on OVCAR-4 ovarian; 112% in the test with SK-OV-3 ovarian. The growth is 100% with IGROV1 ovarian, 87.9% in the test with OVCAR-3 ovarian, 87.3% in the test with HS 578T breast and 56.9% in the test on NCI/ADR-RES ovarian.
As to `Oc1c(Cl)cc(Cl)c2ccc(Cn3cc(-c4cc(C(F)(F)F)cc(C(F)(F)F)c4)nn3)nc12`, the growth in the test on SR leukemia is -14% (active); in the test with RPMI-8226 leukemia, 3.44% (active); with OVCAR-8 ovarian, 53.6%; with OVCAR-5 ovarian, 95.6%; in the test with OVCAR-4 ovarian it was 48.6%; with SK-OV-3 ovarian, 115%. Also, the growth is 82.3% with IGROV1 ovarian, -4.28% (active) in the test with OVCAR-3 ovarian, 94.9% in the test on HS 578T breast and 97.8% with NCI/ADR-RES ovarian.
With `CCN(CC)CCOc1ccc(-c2c(-c3ccccc3)c(=O)oc3ccccc23)cc1`, the growth with SR leukemia was 93.6%; with RPMI-8226 leukemia it was 90.9%; in the test with OVCAR-8 ovarian it was 90.6%; in the test on OVCAR-5 ovarian, 95.6%; with OVCAR-4 ovarian, 94.2%; in the test with SK-OV-3 ovarian, 79.1%. The growth in the test on IGROV1 ovarian was 95.5%; in the test on OVCAR-3 ovarian, 104%; with HS 578T breast it was 71.2%; in the test on NCI/ADR-RES ovarian, 84.8%.
Turning to `C#CCOc1cccc(Nc2ncnc3c(NC(=O)C=C)cccc23)c1`, the growth with SR leukemia was 9.57% (active); with RPMI-8226 leukemia, -10% (active); in the test on OVCAR-8 ovarian, 4.27% (active); in the test on OVCAR-5 ovarian, 88%; in the test with OVCAR-4 ovarian, 73.9%; with SK-OV-3 ovarian it was 49%. The growth in the test with IGROV1 ovarian is 31%; with OVCAR-3 ovarian, 10.9%; with HS 578T breast, 25%; in the test on NCI/ADR-RES ovarian, 18.1%.
Consider `COc1ccc(-c2nn(-c3ccccc3)cc2/C=C2/SC(=S)N(C)C2=O)cc1`, for which the growth in the test with SR leukemia was 29.3%; in the test on RPMI-8226 leukemia, 89.8%; in the test with OVCAR-8 ovarian, 49.8%; in the test with OVCAR-5 ovarian it was 76.3%; in the test with OVCAR-4 ovarian it was -24% (active); in the test with SK-OV-3 ovarian, 90.8%. Moreover, the growth with IGROV1 ovarian is 33.3%; in the test with OVCAR-3 ovarian, 53%; in the test with HS 578T breast, 39.3%; with NCI/ADR-RES ovarian, 74.5%.
As to `COc1ccc(/C=C2\C(=O)N=C3N2NC(c2cc(Br)ccc2O)C=C(C)N3c2ccccc2)cc1` (stereo not given), the growth with SR leukemia was 102%; with RPMI-8226 leukemia, 91.5%; in the test on OVCAR-8 ovarian it was 98.1%; in the test with OVCAR-5 ovarian it was 104%; with OVCAR-4 ovarian it was 96.5%; with SK-OV-3 ovarian, 99.6%. The growth with IGROV1 ovarian is 91%; with OVCAR-3 ovarian, 103%; with HS 578T breast, 95.9%; with NCI/ADR-RES ovarian, 93.9%.
As to `O=C(O)CNC1=C(Cl)C(=O)c2ccccc2C1=O`, the growth in the test on SR leukemia was 107%; with RPMI-8226 leukemia it was 87.4%; in the test on OVCAR-8 ovarian, 87.9%; with OVCAR-5 ovarian, 118%; in the test on OVCAR-4 ovarian, 97%; with SK-OV-3 ovarian, 114%. The growth with IGROV1 ovarian is 103%; in the test on OVCAR-3 ovarian, 97.5%; with HS 578T breast, 124%; with NCI/ADR-RES ovarian it was 98.3%.
Turning to `Fc1cc(F)cc(C(c2c[nH]c3ccccc23)c2c[nH]c3ccccc23)c1`, the growth was 106% in the test with SR leukemia; 95.2% in the test with RPMI-8226 leukemia; 102% in the test on OVCAR-8 ovarian; 88.8% in the test with OVCAR-5 ovarian; 116% with OVCAR-4 ovarian; 117% in the test on SK-OV-3 ovarian. The growth in the test on IGROV1 ovarian was -6.52% (active); with OVCAR-3 ovarian, 112%; in the test on HS 578T breast, 82%; in the test on NCI/ADR-RES ovarian, 92.2%.
With `O=C(Nn1c2c(sc1=Nc1ccccc1)C(=O)c1ccccc1C2=O)c1cc2ccc1CCc1ccc(cc1)CC2`, the growth in the test with SR leukemia was 61.1%; in the test with RPMI-8226 leukemia it was 75.2%; with OVCAR-8 ovarian, 62.2%; in the test on OVCAR-5 ovarian, 110%; with OVCAR-4 ovarian, 69.4%; in the test with SK-OV-3 ovarian it was 76.3%. Besides, the growth in the test with IGROV1 ovarian was 48.8%; in the test with OVCAR-3 ovarian, 64.8%; in the test on HS 578T breast it was 78.9%; in the test with NCI/ADR-RES ovarian it was 70.2%.
For the compound `C=C1C(=O)O[C@H]2[C@H]1CC/C(COC(=O)CCSCCC(=O)OC/C1=C/CC[C@@]3(C)O[C@H]3[C@H]3OC(=O)C(=C)[C@@H]3CC1)=C\CC[C@@]1(C)O[C@@H]21`, the growth was -15.8% (active) in the test with SR leukemia; -27% (active) with RPMI-8226 leukemia; 9.02% (active) in the test on OVCAR-8 ovarian; -6.34% (active) in the test with OVCAR-5 ovarian; 41.7% with OVCAR-4 ovarian; 93.6% with SK-OV-3 ovarian. In addition, the growth with IGROV1 ovarian was -17.3% (active); in the test on OVCAR-3 ovarian, -68.8% (active); in the test with HS 578T breast, 19.4%; in the test with NCI/ADR-RES ovarian, 53.4%.
For `COc1ccc(C2=Nc3c/c(=C\c4c(O)[nH]c5ccc(Cl)cc45)ccc3=N2)cc1`, the growth is 2.44% (active) in the test on SR leukemia; 22.7% with RPMI-8226 leukemia; 51.7% in the test with OVCAR-8 ovarian; 82.9% in the test with OVCAR-5 ovarian; 64.2% in the test with OVCAR-4 ovarian; 64.6% in the test on SK-OV-3 ovarian. Also, the growth in the test with IGROV1 ovarian was 75.3%; in the test with OVCAR-3 ovarian, 32.7%; in the test on HS 578T breast, 41.8%; in the test with NCI/ADR-RES ovarian, 12.7%.
